Screening data: PubChem, National Center for Advancing Translational Sciences (NCATS)
p53ts 32C tox = p53ts cell cytotoxicity, permissive temperature. H1299-p53A138V at 32C, ATP luminescence viability, 24 h. Potency, µM (titrated, usually from 46.1 µM), for inactives: top-dose activity change, negative = cytotoxicity, hits mostly cytotoxic. 130,000 compounds, 0.93% hits;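 note: 0% = DMSO and -100% = full killing by reference compound; nearly all actives have a fitted effect of over 55% in size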
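Viability by ATPlite luminescence after 24 h compound treatment (up to 46 uM) at the permissive 32C. Cells are H1299 carrying p53 A138V. Scale runs from DMSO basal to 100 uM tamoxifen as full kill; AC50 from Hill fits.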
p53ts 39C tox = p53ts cell cytotoxicity, nonpermissive temperature; H1299-p53A138V viability at 39C, ATP luminescence, 24 h; Potency, µM (doses to about 46.1 µM), for the others: at the top dose activity change, negative = cell killing, usual class: cytotoxic; 130,000 compounds, 1.5% hits; AID 902; note: % is set by controls: 0 for no effect and ±100 for the full control effect; nearly all actives have a fitted effect of over 55% in size
Peg3 imprint = induces erasure of genomic imprints in mouse ES cells; mouse ES Peg3-LacZ reporter, beta-gal luminescence, 40 h; Potency, µM (doses to about 60.7 µM), for the others: top-dose activity change, positive = activation, hits mostly activators; 110,000 compounds, 0.02% hits
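Imprint erasure is scored as LacZ activity from the silenced maternal Peg3 allele in feeder-free female ES cells cultured 40 h with LIF. Luminescence is normalized to in-plate negative controls and fitted to the Hill equation.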
Numbers without * were called inactive; ? = inconclusive; / = no result shown; ! = not confirmed by another sample; [ ] = remark or other dose. Rows were chosen to be rich in hits. Some 1.6% of all compounds tested hit in one or more screens of this group. Calls come from the whole dose curve; as a rule, active = well fitted curve in the direction sought with a large enough effect; inconclusive = small, poorly fitted or top-dose-only effect, or another doubt; inactive = no such curve, though single readings can be large; an effect the other way counts as inactive or inconclusive. Potency is the fitted concentration of half-maximal effect.

SMILES	p53ts 32C tox	p53ts 39C tox	Peg3 imprint
Cc1ccc(C(=O)Nc2ccc3c(c2)OCO3)cc1S(=O)(=O)N1CCCC1	-14%	-16%	-23%
CC(C)(C)OC(=O)N1CCC(c2c(C(=O)NCCN3CCC(Cc4ccccc4)CC3)cnn2-c2ccc(F)cc2)CC1	?	25µM*	-10%[10.9 µM]
CN(C)c1ccc(-c2cc(N(C)Cc3ccco3)ncn2)cc1	13µM*	13µM*	-39%
CCOc1ccccc1CNC(=O)c1ccc(Cn2c(=O)c3cccn3c3cccnc32)cc1	2%	-2%	5%[10.9 µM]
COc1ccc(CNS(=O)(=O)c2ccc(-c3cc(C(F)(F)F)on3)s2)cc1OC	-2%	8%	29%[10.9 µM]
CC(=O)NCCc1ccc(O)c(O)c1	-13%	-1%	-15%
Cc1oc2ccc(O)c(CN3CCCCCC3)c2c1C(=O)Nc1cccc(C(F)(F)F)c1	-29%	16µM*	-11%[10.9 µM]
Cc1ccc(Cn2c(SCC(=O)NCc3ccccc3Cl)nc3ccsc3c2=O)cc1	7%	10µM*	16%[10.9 µM]
CCN(CC)c1ccc(NC(=O)c2ccco2)c(C)c1	-1%	3%	-22%
Cc1ccc(-n2cc3c(c2-c2ccccc2Br)c(=O)n(C)c(=O)n3C)cc1N	28%	-4%	-4%[10.9 µM]
O=C(Nc1nnc(-c2ccco2)s1)c1ccccc1	?	?	-69%
COc1ccc(C)cc1Nc1c2c(nc3ccccc13)CCC2	-3%	?	-19%[10.9 µM]
CCC(=O)Nc1ccc2oc(-c3cccc(C)c3)nc2c1	13µM*	?	-91%
CCN(CC)CCNC(=O)c1ccc(-c2nc(CN3CCc4ccccc43)c(C)o2)cc1	-8%	-15%	-4%[10.9 µM]
COc1ccc(/C=C/C(=O)Nc2ccc3nc4c(c(Nc5ccc(OC)c(OC)c5)c3c2)CCCC4)cc1	11µM*	10µM*	-35%[10.9 µM]
O=C(c1ccc(OCCN2CCCCC2)cc1)c1c(-c2ccc(O)cc2)sc2cc(O)ccc12	20µM*!	25µM*!	-23%
O=c1c(-c2cccs2)nc2cnc(N3CCNCC3)nc2n1CCc1ccccc1	?	16µM*	-37%
Cc1ccc(NC(=O)NCC2CCN(Cc3cccc(Cl)c3)CC2)cc1Cl	-18%	16µM*	-19%[10.9 µM]
CCCCN(CCCC)CCNC(=O)Cn1nc(C)n2c(cc3sccc32)c1=O	-4%	-8%	-7%[10.9 µM]
CCN1CCN(CCCNC(=O)c2cc3c(s2)-c2ccccc2OC3)CC1	-19%	-26%	-4%[10.9 µM]
CC(=O)c1cccc(NC(=O)c2nc3ccccc3n(C)c2=O)c1	2.2µM*	1.6µM*	-45%[10.9 µM]
COC(=O)NC(/C(C(=O)OC)=C(\C)NCc1ccccc1)c1ccc(Cl)cc1 (configuration not stated)	2%[9.22 µM]	21%[9.22 µM]	/
COc1ccccc1NC(=O)c1ccc2oc(=O)c(S(=O)(=O)c3ccccc3)cc2c1	-8%	-14%	-12%[10.9 µM]
Nc1cc(N)cc(-c2nc3ccccc3[nH]2)c1	-3%	10%	-2%
COc1cccc(C(=O)Nc2ccc(C)cc2)c1	16µM*	16µM*	-82%
SMILES	p53ts 32C tox	p53ts 39C tox	Peg3 imprint
COc1cc(C(=O)Nc2cccc(-c3nc4cc(C)ccc4o3)c2)cc(OC)c1OC	-25%	-27%	/
Cc1cn2c(=O)c(S(=O)(=O)Nc3ccc(OC(F)(F)F)cc3)c(C)nc2s1	-4%	-20%	-13%[10.9 µM]
CCCN1C(=O)C(O)(CC(=O)c2ccc(C(C)C)cc2)c2ccccc21 (configuration not stated)	2%	?	-1%[10.9 µM]
CSc1nc(C)cc(Nc2ccc(O)c(CN3CCCCC3)c2)n1	2%[9.22 µM]	9%[9.22 µM]	-11%[10.9 µM]
Cc1cccc(NC(=O)Cn2c(=O)ccc3cc(S(=O)(=O)N4CCCC4)ccc32)c1C	-3%	-28%	-4%[10.9 µM]
N=C(N)S/C=C\C(=O)O	1%	-10%	-26%
CCCC=O	0%[1.84 µM]	14%	0%
CCOC(=O)c1ccc(CN(Cc2ccc(OC)cc2)S(=O)(=O)c2cccc(C(F)(F)F)c2)cc1	7%	-20%	-17%[10.9 µM]
COC(=O)c1c(SCC(=O)Nc2cccc(C(F)(F)F)c2)[nH]c2ccccc2c1=O	22%	-7%	-5%[10.9 µM]
CCCn1cnc2c(SCC(=O)O)nc(N)nc21	1%[9.22 µM]	-1%[9.22 µM]	-9%[10.9 µM]
COc1ccccc1N1CCN(C(=O)C(CCSC)NS(=O)(=O)c2ccc3c(c2)oc(=O)n3C)CC1 (configuration not stated)	11%	3%	-14%[10.9 µM]
Cc1sc2ncnc(Sc3nnnn3-c3ccccc3)c2c1C	?	-19%	-33%
Cn1nc(C(=O)Nc2ccc(F)c(Cl)c2)c2c1-c1ccccc1S(=O)(=O)C2	-8%	-3%	-19%[10.9 µM]
